Key:
Settings in all cases: concentration: 1 μM, replicates: in singlicate; n = 1
EIF2AK1 = tested on: EIF2AK1
EPHA1 = tested on: EPHA1
EPHA2 = tested on: EPHA2
EPHA3 = tested on: EPHA3
EPHA4 = tested on: EPHA4
EPHA5 = tested on: EPHA5
EPHA6 = tested on: EPHA6
EPHA7 = tested on: EPHA7
EPHA8 = tested on: EPHA8
EPHB1 = tested on: EPHB1
EPHB2 = tested on: EPHB2
EPHB3 = tested on: EPHB3
EPHB4 = tested on: EPHB4
EPHB6 = tested on: EPHB6
ERBB2 = tested on: ERBB2
ERBB3 = tested on: ERBB3
ERBB4 = tested on: ERBB4
ERK1 = tested on: T1, ERK1
T1 construct: gene MAPK3

ERK2 = tested on: T2, ERK2
T2 construct: gene MAPK1

ERK3 = tested on: T3, ERK3
T3 construct: gene MAPK6
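Further: KINOMEscan kinase panel screen.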

SMILES | %Inh (EIF2AK1) [%] | %Inh (EPHA1) [%] | %Inh (EPHA2) [%] | %Inh (EPHA3) [%] | %Inh (EPHA4) [%] | %Inh (EPHA5) [%] | %Inh (EPHA6) [%] | %Inh (EPHA7) [%] | %Inh (EPHA8) [%] | %Inh (EPHB1) [%] | %Inh (EPHB2) [%] | %Inh (EPHB3) [%] | %Inh (EPHB4) [%] | %Inh (EPHB6) [%] | %Inh (ERBB2) [%] | %Inh (ERBB3) [%] | %Inh (ERBB4) [%] | %Inh (ERK1) [%] | %Inh (ERK2) [%] | %Inh (ERK3) [%]
Clc1cc(Nc2ncnc3cc[nH]c23)ccc1OCc1ccccn1 | 3 | 11 | 12 | 0 | 24 | 14 | 27 | 1 | 0 | 1 | 15 | 21 | 25 | 35 | 100 | 24 | 73 | 0 | 18 | 0
Nc1nc(-c2ccc3c(N)n[nH]c3c2)cc(N2CCC[C@@H](C(=O)Nc3ccccc3)C2)n1.O=C(O)C(F)(F)F.O=C(O)C(F)(F)F [GSK2288359] | 1 | 17 | 0 | 0 | 4 | 0 | 0 | 3 | 3 | 21 | 0 | 5 | 1 | 29 | 0 | 0 | 2 | 100 | 0 | 18
CC(C)N1CCC(n2cnc(-c3ccc(F)cc3)c2-c2ccnc(N)n2)CC1 [SB-223132] | 0 | 28 | 46 | 0 | 0 | 0 | 0 | 0 | 17 | 0 | 32 | 0 | 22 | 0 | 16 | 44 | 0 | 0 | 11 | 0
Nc1nc(-c2ccc3c(N)n[nH]c3c2)cc(N2CCCCC2)n1 [GSK2228768] | 0 | 0 | 0 | 0 | 3 | 0 | 0 | 0 | 0 | 9 | 0 | 0 | 8 | 0 | 2 | 0 | 0 | 0 | 0 | 6
